{"source": "the supplement of paper PMC6555819"}
{"tested_on": "VDR:RXRa (NR concentration 270 nM, RXRa partner concentration 90 nM)", "assay": "PBM binding z-score (relative to random genomic background probes); higher = stronger binding; sequences stand for … in GC…GCGATTGACAGCGTAGAATGAAGG", "procedure": "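Protein-binding microarray (Agilent 4x180K custom design, double-stranded 60-nt probes: 5' GC cap, 34-nt variable region, 24-nt constant primer region; full probe sequence given). Purified or IVT nuclear receptor:RXRα heterodimers (3:1 NR:RXRα, mostly 270:90 nM) or homodimers were incubated for 1 h in PBS with 2% milk and no ligand, then detected with Alexa488 antibodies. Fluorescence from o1-orientation probes (~5 replicates averaged) was converted to z-scores against 500 random hg19 background probes. Variable regions are seed direct-repeat (DR0–DR5) sites, all their single-nucleotide variants and half-site ablations.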"}
{"sequence": "TCGAGTAGGTTAGGTGCATTCAGAATGGCGTCGA", "PBM binding z-score": 0.44}
{"sequence": "TCTTGTAGATCAAAGGTGAAGAAAGCCGAAGCCT", "PBM binding z-score": 0.74}
{"sequence": "TCGAGTAGGTTAGTCGGGGCTTTCAGCCAACATA", "PBM binding z-score": -0.0861}
{"sequence": "ACAGACAGGTGATAAAGGTAACTCAGGCTATCAT", "PBM binding z-score": 0.455}
{"sequence": "CGTCCAAGGTCATAGGAGGTTAGTGAAGACAGAT", "PBM binding z-score": 5}
{"sequence": "TGAATGAGGTTAAAGATCAGGGATCGTGGCGTCG", "PBM binding z-score": 1.85}
{"sequence": "TCATATAGGTTATACAGGTGAAAGTCGGCATCTA", "PBM binding z-score": 2.48}
{"sequence": "CGTCCAAGGTCATAGGAGATCAGTGAAGACAGAT", "PBM binding z-score": 4.3}
{"sequence": "TCTAGTTGGTCAAAGGTCACAAACTCGAAATGCG", "PBM binding z-score": 5.17}
{"sequence": "ATATGTAGGTTAAGGGTCATTCATGTTGGTTCGC", "PBM binding z-score": 5.08}
{"sequence": "CGTCCAAGGTCAAAGGTCAGTGCAGAGATGACGG", "PBM binding z-score": 6.57}
{"sequence": "TATACAGGGTCAAAGACCAGAGTACGAATGTCGA", "PBM binding z-score": 4.43}
{"sequence": "CCTACTGCGCCATTCAGAGGTCATTGATCATATG", "PBM binding z-score": 3.85}
{"sequence": "CGTCCAAGGTCAATCCTAGGTCAGTGAAAGCATT", "PBM binding z-score": 4.96}
{"sequence": "ATCTCTAGTTAAGACTCAGTTCAGTGAAGAACGC", "PBM binding z-score": 1.2}
{"sequence": "GCGACTGGGGCATCATCAGGTTACCATAACTTAA", "PBM binding z-score": 0.00777}
{"sequence": "CGTACTGGGCCACGAAAGGTCATTGATTCAGTGA", "PBM binding z-score": 4.47}
{"sequence": "AATACAGGGTCACTAGGCCAGAGTTGGTACGAAT", "PBM binding z-score": 4.26}
{"sequence": "TTACCAAGGTGACAGGTCGTTGATGCACGCCTTG", "PBM binding z-score": 0.821}
{"sequence": "GCTGCCAGGTCAGGTTGGTCAGCTAACGGGTACG", "PBM binding z-score": 1.03}
{"sequence": "CCGACTGGGGCAAAGGTTACAATACTCAGTACGA", "PBM binding z-score": 1.71}
{"sequence": "ACTAGCAGGCCAACGGTCACTCAAGATTAGTCCG", "PBM binding z-score": -0.505}
{"sequence": "CCTATTAGTTGTCCATAAGGGCAACCGAAGCTCG", "PBM binding z-score": 0.958}
{"sequence": "GTACCAAGGTGAATGGGTCGTTGATGAGTAGGCG", "PBM binding z-score": 1.06}
{"sequence": "CGTCCAAGGTCATAGGAGGTCAGTGATGACAGAT", "PBM binding z-score": 6.43}
{"sequence": "AGCGAAAGGTCGACGAGGTGAGTATACACCGTTT", "PBM binding z-score": 5.23}
{"sequence": "AGAATGAGGTTATACGTAGATGAGGGAAGAAAGT", "PBM binding z-score": 1.53}
{"sequence": "CGAACTAGGACAGAACAGGACAGTGAAGGATGAT", "PBM binding z-score": -0.358}
{"sequence": "CCTACTGGGCCAAGGTAATTGATCAGTCAAAGCA", "PBM binding z-score": -0.552}
{"sequence": "TCTTGTAGATCACCAGGAGGTTAAGAAAGATCGA", "PBM binding z-score": 0.799}
{"sequence": "AGAACGAGGGAAATGAGTTGATAGCACGGGTGGC", "PBM binding z-score": 0.62}
{"sequence": "ATATGTTGGTTAGCTGGGGTCATTCAGACTAGGC", "PBM binding z-score": 5.16}
{"sequence": "GCTTCTAGGTCAGGTTGGTCAGCTAACGGGTACG", "PBM binding z-score": 0.953}
{"sequence": "TCTTGTAGATCAATAGATGTTAAGAAAGTGCGCT", "PBM binding z-score": 0.468}
{"sequence": "TCTTGTAGATCAAAGGTTTAGAAAGCCGAAGCCT", "PBM binding z-score": 0.314}
{"sequence": "CAAACTAGGTCACCGGAAGGTCAAAGCCCGCATG", "PBM binding z-score": 5.79}
{"sequence": "TGAATGAGGTTATAACATCAGGGAACGTTGCAAA", "PBM binding z-score": 1.11}
{"sequence": "ATATGTAGGTTAACGGGTCATTCAGTTTGCGCAT", "PBM binding z-score": 5.16}
{"sequence": "CCAGACAGGTAAGAAGGTAACTCAGCCTCGATTA", "PBM binding z-score": 0.00354}
{"sequence": "GATACAGGGTCAGCTAGAGGCCGGAGTATGGAAA", "PBM binding z-score": 2.8}
